Assay outcomes from PubChem.
MRP1 act: MRP-1 activation | H69AR cells + doxorubicin, viability rescue, CellTiter-Glo | viability increase, % at 10 µM | 140,000 compounds, 0.61% hits | AID 799;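 active = viability gain under doxorubicin at or above a set limit, the compound median plus 3 SD, cut at about 4.7% in these data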;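 note: MRP-1 overexpressing cells given doxorubicin 25 µM after compound pretreatment; 18-22 h compound pretreatment then 72 h with doxorubicin before readout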
FAK blocker: FAK (human) kinase inhibition; 97,000 compounds, 0.84% hits; biochemical FAK kinase activity assay; Q05397; AID 727; inhibition, %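 (tested at 7 µM)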
LYP inh 2: LYP (human) phosphatase inhibition | recombinant LYP catalytic domain, DiFMUP fluorescence | 96,000 compounds, 0.21% hits | inhibition, % at 2 µM | Q9Y2R2 | AID 640;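 active = inhibition at 2 µM at or above a set limit, the screen mean plus 3 SD, cut at about 24% in these data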
PLAP act: activates human placental alkaline phosphatase; 96,000 compounds, 1.2% hits; activation fold at 20 µM; P05187; AID 696; purified PLAP enzyme, luminescent substrate read-out; active compounds read high; in the data active = activation fold above about 2
Target sequence (P05187 whole entry, looked up): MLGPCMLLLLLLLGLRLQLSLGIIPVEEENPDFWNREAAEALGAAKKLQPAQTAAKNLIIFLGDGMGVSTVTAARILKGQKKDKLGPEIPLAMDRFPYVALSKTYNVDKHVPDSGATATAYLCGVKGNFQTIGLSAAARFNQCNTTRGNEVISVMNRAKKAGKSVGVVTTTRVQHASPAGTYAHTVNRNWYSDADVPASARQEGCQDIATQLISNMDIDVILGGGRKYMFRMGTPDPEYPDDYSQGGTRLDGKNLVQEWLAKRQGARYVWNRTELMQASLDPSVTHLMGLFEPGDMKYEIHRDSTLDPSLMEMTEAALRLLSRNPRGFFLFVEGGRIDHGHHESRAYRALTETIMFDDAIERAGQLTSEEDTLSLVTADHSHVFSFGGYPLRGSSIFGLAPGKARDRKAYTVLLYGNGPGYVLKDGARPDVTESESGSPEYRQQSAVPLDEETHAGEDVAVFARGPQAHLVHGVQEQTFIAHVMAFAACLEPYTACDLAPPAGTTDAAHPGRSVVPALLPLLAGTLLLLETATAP
PTPN22 act: activators of human LYP (PTPN22) phosphatase | recombinant LYP, DiFMUP fluorescence; 0 = plate median, 100 = signal doubled | 96,000 compounds, 0.11% hits | activation, % at 2 µM;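 active = activation at 2 µM above a set limit, the mean plus 5 SD, cut at about 37% in these data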
MRP resist rev: reverses drug resistance mediated by MRP | 85,000 compounds, 0.04% hits | H69AR cells + 2 uM doxorubicin, CellTiter-Glo, 72 h | differential viability (reversal), % at 10 µM | AID 602;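 active = viability drop by adding the cancer drug above about 55%, with treated viability meeting a 40% cutoff, limit read from the data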;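 note: larger differential means the compound sensitizes cells more to doxorubicin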
FAK inh conf: FAK (human) inhibition confirmed. shares compounds with FAK blocker. FAK kinase biochemical inhibition assay. inhibition, % at 7 µM. 750 compounds, 28% hits
Numbers stand for hits; 0 = inactive; - = no result given. Sampled rows, rich in hits. Any-hit rate of the full collection: about 2.2%. Cut-off read from the data, not from the text of the source, unless noted: active = inhibition above about 19%; inactive = the rest.

SMILES	MRP1 act	FAK blocker	LYP inh 2	PLAP act	PTPN22 act	MRP resist rev	FAK inh conf
O=C(Nc1ccc(-n2nncc2-c2ccco2)cc1)c1cc2ccccc2oc1=O	0	81.8	0	0	0	-	78.2
CCSc1nc2c(c(=O)[nH]1)C(c1cccs1)C(C(=O)OC)=C(C)N2 (stereo not given)	0	-	-	-	-	-	-
CCCCn1c(=O)[nH]c2ccccc21	0	0	0	0	0	0	-
CC(Sc1nnc(Cc2cccs2)n1C1CCCCC1)C(N)=O (stereo not given)	0	26.3	0	0	0	0	0
CCC(NC(=O)Nc1ccc(O)cc1)(C(F)(F)F)C(F)(F)F	0	20	0	0	0	0	0
N#Cc1cc2ccc(N3CCOCC3)cc2cc1C#N	0	22.7	0	0	0	0	0
O=C(CCn1c(=O)[nH]c2ccsc2c1=O)N1CCN(c2cccc(Cl)c2)CC1	0	0	0	0	0	0	-
Cc1ccc(C)c(C(=O)CSc2n[nH]c(C)n2)c1	0	0	0	0	0	0	-
CN1c2ccccc2C(C)(C)C12CC(c1cccc(S(=O)(=O)N3CCCC3)c1)=NO2 (stereo not given)	0	-	-	-	-	-	-
COC(=O)c1[nH]c2cc(C)ccc2c1NC(=O)CN1CCN(c2ccccc2OC)CC1	0	0	0	0	0	-	-
CC1=CC(=C2C(=O)c3ccccc3C2=O)C=C(C)N1Cc1ccco1	0	24.4	0	0	0	0	0
Cc1ccc(NC(=O)CN2C(=O)S/C(=C\c3cccn3C)C2=O)cc1	0	0	0	0	0	-	-
Cc1c(Cl)cccc1N=Cc1ccc([N+](=O)[O-])s1	0	25	0	0	0	-	0
O=C1C(Nc2cccc(O)c2)=C(N2CCCCC2)C(=O)c2ccccc21	0	27	0	0	0	-	0
COc1ccc(O[C@H]2C=C[C@@H](c3ccccc3)O[C@@H]2CO/N=C(\C)CCC(=O)OC[C@H]2O[C@H](c3ccccc3)C=C[C@@H]2Oc2ccc(OC)cc2)cc1	0	-	-	-	-	-	-
CCOC(=O)Cc1csc(NC(=O)Cc2cccs2)n1	0	19	0	0	0	0	0
O=C(NCc1ccco1)c1cccn2c(=O)c3cc4ccccc4cc3nc12	0	37	0	0	0	0	0
c1ccc(-n2cnc3cc(NCc4cccs4)ccc32)cc1	0	23	0	0	0	0	0
Cc1sc2nc(C3CC3)nc(SCC(=O)NCc3ccco3)c2c1C	0	30.7	0	0	0	0	0
COc1cc(OC)c(C(=O)OC(C)C(=O)Nc2cccc(C(F)(F)F)c2)cc1OC (stereo not given)	0	-	-	-	-	-	-
CCOc1ccc(/C=N/NC(=O)c2cc(-c3ccco3)nc3ccccc23)cc1	0	-	-	-	-	-	-
Cc1ccccc1CN(c1ccc(C(=O)Nc2ccccc2C(=O)NCc2ccco2)cc1)S(C)(=O)=O	0	0	0	0	0	0	-
O=C(COC(=O)C1CC2C=CC1C2)NCc1ccc(F)cc1 (stereo not given)	0	-	-	-	-	-	-
CC(C)(C)C(=O)NC(=C(Cl)Cl)P(=O)(O)O	0	65.7	0	0	0	-	52.0
O=C(Nc1cccc(Cl)c1)ON=C1c2ccccc2-c2ccccc21	0	38.6	0	0	0	-	0
SMILES	MRP1 act	FAK blocker	LYP inh 2	PLAP act	PTPN22 act	MRP resist rev	FAK inh conf
O=C(OCCN=C1NS(=O)(=O)c2ccccc21)c1cccnc1	0	51	0	0	0	0	28
CCCc1c2ccccc2nc2ccccc12	0	-	-	-	-	-	-
COc1ccc(C2C(C#N)=C(N)Oc3c2sc2nc(C)cc(C)c32)cc1 (stereo not given)	0	29	0	0	0	-	0
C=CCOc1ccc(/C=N/NC(=O)C(C)Sc2ccccn2)cc1OC (stereo not given)	0	-	-	-	-	-	-
COc1ccc(/C=N/c2oc(-c3ccccc3)cc2C#N)cc1OC	0	0	0	0	0	-	-
O=C(CSc1nnc(COc2cccc3cccnc23)o1)N1CCc2ccccc21	0	19.6	0	0	0	0	0
COc1ccc(N2CC(NC(=O)NCC(C)C)CC2=O)cc1 (stereo not given)	0	-	-	-	-	-	-
Cc1cc(=O)oc2cc(OCC(=O)Nc3cccc(S(=O)(=O)N(C)C)c3)ccc12	0	-	-	-	-	-	-
Cc1ccc(CSCC(=O)N/N=C/c2ccc(OCC(=O)Nc3ccc(C)cc3)cc2)cc1	0	26	0	0	0	-	0
CCOC(=O)c1c(NC(=S)NC(C)=O)sc(C)c1C	0	-	-	-	-	-	-
CCCCNC(=S)NNC(=O)c1nn(C)cc1Cl	0	0	0	-	0	0	-
CC(C)(C)c1ccc(C(=O)Nc2cccc3c(=O)[nH][nH]c(=O)c23)cc1	0	-	-	-	-	-	-
O=C(CNC(=O)c1ccco1)NCC(=O)OCc1ccc(Cl)cc1	0	39.5	0	0	0	0	0
O=C(c1ccc2nc(-c3ccco3)c(-c3ccco3)nc2c1)N1CCN(c2ncccn2)CC1	0	55.1	0	0	0	0	0
CC(=O)Nc1cc(OC(C)=O)c2nonc2c1OC(C)=O	-	57	0	0	0	-	0
O=C(NCCCCCCNC(=O)c1ccc(Br)s1)c1ccc(Br)s1	0	0	0	-	0	0	-
COc1ccc(C(=O)c2ccc(Cl)cc2Cl)cc1	0	0	0	0	0	0	-
CCN1C=CC(=C2C(=O)c3ccccc3C2=O)C=C1	0	36.4	0	0	0	0	0
COc1ccc(CN2CN=C(Nc3nc4ccccc4s3)NC2)cc1	0	0	0	0	0	0	-
Cn1nc(C(F)(F)F)c2cc(NC(=O)OCc3ccc(F)cc3)sc21	0	0	0	0	0	0	-
COc1ccc2nc(-c3ccco3)c(-c3ccco3)nc2c1	0	66.5	0	0	0	0	0
CCc1c(C)sc(NC(=O)C2CC2c2ccccc2)c1C(N)=O (stereo not given)	0	35	0	0	0	-	0
CCOC(=O)c1c(C2CC2)csc1NC(=O)COC(=O)CCS(=O)(=O)c1ccc(C)cc1	0	-	-	-	-	-	-
O=c1cc(-c2ccco2)oc2c1ccc1ccccc12	0	26	0	0	0	0	22
COc1ccc(/C=N/Nc2cc(N(C)C)nc(N(C)C)n2)cc1	0	-	-	-	-	-	-
SMILES	MRP1 act	FAK blocker	LYP inh 2	PLAP act	PTPN22 act	MRP resist rev	FAK inh conf
CCC(C)c1ccc(NC(=O)C/C(C)=N/NC(=O)c2cnccn2)cc1 (stereo not given)	0	-	-	-	-	-	-
Cc1cc(OCCCCNC(C)C)cc(C(C)C)c1	0	-	-	-	-	-	-
O=C(Cn1c2ccccc2c(=O)c2ccccc21)Nc1cccc(F)c1	0	-	-	-	-	-	-
CC(=O)Nc1ccc2[nH]c(C)cc(=O)c2c1	0	81	0	0	0	0	0
O=C(NCc1ccccc1)c1ccc2nc(-c3ccco3)c(-c3ccco3)nc2c1	0	45.5	0	0	0	0	0
CC1CCCCN1C(=O)CSc1ccc(-c2ccc(F)cc2)nn1 (stereo not given)	0	26.2	0	0	0	0	0
CCN(C(=O)COc1ccc(C)nc1[N+](=O)[O-])C1CCS(=O)(=O)C1 (stereo not given)	0	-	-	-	-	-	-
COc1ccccc1NC(=O)c1cc(Cl)ccc1NC(=O)c1ccco1	0	0	0	0	0	0	-
COc1ccc2nc(NC3=NC(C(=O)Nc4ccc(C)cc4)CC(=O)N3)nc(C)c2c1 (stereo not given)	0	-	-	-	-	-	-
CCn1c(SCC(=O)Nc2ccc(C)cc2)nnc1-c1ccc(O)cc1	0	0	0	-	0	0	-
